# The whole screen tested about 16,000 compounds, of which about 5,800 (36%) were called active. Inconclusive results (about 23%) are left out. The call rests on the fitted dose curve; in most records, active means well fitted curve in the direction sought with a large enough effect; inconclusive means small, poorly fitted or top-dose-only effect, or effect the other way; inactive means no such curve, though single readings can be large or run the other way. This is one part of the list.
# Molecular target: Cytochrome P450 2C19 (Homo sapiens) (UniProt P33261)
# Experiment: Cytochrome panel assay with activity outcomes
# Conditions: recombinant CYP, pro-luciferin dealkylation, luminescence, p450-cyp2c19; series mostly up to 57.1 µM; activity, negative = inhibition: at the top concentration
# On the % scale 0 is the no-effect control and ±100 the full control effect.
# Cytochrome P450 2C19 (Homo sapiens), sequence (P33261 whole entry, looked up): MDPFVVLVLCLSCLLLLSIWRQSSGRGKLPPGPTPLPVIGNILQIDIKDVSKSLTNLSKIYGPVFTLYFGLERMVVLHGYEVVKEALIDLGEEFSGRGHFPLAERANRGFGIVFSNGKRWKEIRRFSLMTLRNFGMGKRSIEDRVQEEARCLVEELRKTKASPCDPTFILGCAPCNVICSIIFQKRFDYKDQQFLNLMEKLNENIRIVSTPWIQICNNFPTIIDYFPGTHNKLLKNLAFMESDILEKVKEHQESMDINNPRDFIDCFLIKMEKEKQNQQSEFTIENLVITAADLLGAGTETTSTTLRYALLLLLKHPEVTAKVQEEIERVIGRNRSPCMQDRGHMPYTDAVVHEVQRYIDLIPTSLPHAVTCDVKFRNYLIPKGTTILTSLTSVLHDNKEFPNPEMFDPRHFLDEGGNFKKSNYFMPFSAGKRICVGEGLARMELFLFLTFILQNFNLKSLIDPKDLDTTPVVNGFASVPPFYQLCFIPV
Structure (SMILES),"activity, negative = inhibition",AC50
CCOC(=O)C1=C(O)C(=O)N(Cc2ccccc2)C1,,15.8 µM (active)
C[C@@]12CCC(=O)C=C1CC[C@@H]1[C@@H]2[C@H](O)C[C@]2(C)[C@@H]1CC[C@]2(O)C(=O)COC(=O)CCC(=O)O,35.7% (inactive),
CCC1(C)Cc2c(sc3nnn(CC(=O)Nc4cccc5ccccc45)c(=O)c23)CO1 (stereo unspecified),,15.8 µM (active)
CNC(=S)Nc1ccc(Nc2ccccc2)cc1,,5.62 µM (active)
CSc1nsc(SC)c1NC(=O)Nc1ccccn1,,7.94 µM (active)
CCCCN(c1ccccc1)c1ncnc2c1cnn2C,-9.3% [at 11.4 µM] (inactive),
CCCC[C@@H]1C[C@H]1C(NC(=O)c1ccccc1)c1ccccc1C(F)(F)F (stereo partly specified),,0.501 µM (active)
COc1ccccc1CN1CCCC2(CCN(C(=O)c3cnccn3)CC2)C1,-12.4% (inactive),
CC(C)(C)C(=O)[C@H]1[C@H](c2ccccc2)[C@@]2(N=C(c3ccccc3)OC2=O)C2c3ccccc3C=NN21 (stereo partly specified),,1.12 µM (active)
CCN1C(=O)[C@H]2[C@H]3[C@H](O)[C@H](O)C/C(=N/NC(=O)OCc4ccccc4)[C@H]3CC[C@@H]2C1=O,-7.17% [at 11.4 µM] (inactive),
CCOC(=O)CC(=O)CSc1nnc2c(n1)[nH]c1ccccc12,,14.1 µM (active)
Cc1nc2c(C(=O)NCc3ccc4c(c3)OCO4)c[nH]n2c(=O)c1Cc1ccccc1F,,14.1 µM (active)
Cc1cccc(N2CC(O)=C(c3nc4ccccc4n3C)C2=N)c1,-26% (inactive),
COc1ccccc1CNc1ncnc2ccc(-c3ccc4c(c3)OCO4)cc12,,3.16 µM (active)
Cc1ccc(NC(=O)CSCC(=O)Nc2ccc(N3CCOCC3)c(Cl)c2)cc1,,14.1 µM (active)
Cn1cc(C(=O)OCC2CCN(CCNS(C)(=O)=O)CC2)c2ccccc21,-2.19% (inactive),
COc1ccccc1NC(=O)CSc1nc2ccccc2cc1Cc1ccccc1,,0.0398 µM (active)
Nc1nc2n[nH]nc2c(=O)[nH]1,32.2% [at 25.6 µM] (inactive),
CCN(CC)C(=O)CCNS(=O)(=O)c1ccc(C)cc1,,5.01 µM (active)
COc1ccc(OC)c(NC(=O)Cn2cccc2)c1,,6.31 µM (active)
CC1CCN(C(=O)CSc2nc3cccnc3n2C)CC1,,8.91 µM (active)

Structure (SMILES),"activity, negative = inhibition",AC50
C[C@H](O/N=C1/[C@H]2O[C@@H]2[C@@H](O)[C@H]2[C@H]1CCn1c(=O)n(-c3ccccc3)c(=O)n12)c1cn([C@H]2COC[C@H]2O)nn1,42.5% [at 11.4 µM] (inactive),
CC(=O)NC1(c2ccc(F)cc2)CCN(C(=O)Nc2ccc(F)cc2F)CC1,,7.08 µM (active)
COc1ccc(CNc2ncnc3ccc(-c4ccccc4C#N)cc23)c(OC)c1,-22% (inactive),
CS(=O)(=O)N1CCC[C@@]2(CCN(c3ccncc3)C2)C1,-44.5% (inactive),
O=C(c1ccc2nc3ccc(Cl)cc3c(=O)n2c1)N1CCOCC1,-7.4% (inactive),
CC[C@@H](c1ccccc1)n1c(=O)n2n(c1=O)[C@H]1[C@H](O)[C@H]3O[C@@H]3/C(=N/OC/C=C(\C)CCC=C(C)C)[C@@H]1CC2,-35.5% [at 11.4 µM] (inactive),
O=C(Oc1ccc2ccccc2c1Br)N1CCCCCC1,,1.78 µM (active)
CCCC(=O)Nc1ccc(C(=O)/C=C/c2ccc(SC)cc2)cc1,,2.51 µM (active)
O=S(=O)(c1ccccc1)N1CCC[C@@]2(CCN(c3ccncc3)C2)C1,,0.398 µM (active)
C#CCCCO/N=C1/[C@H]2O[C@@H]2[C@@H](O)[C@H]2[C@H]1CCn1c(=O)n([C@@H](CC)c3ccccc3)c(=O)n12,-6.75% [at 11.4 µM] (inactive),
O=C(O)[C@@H]1[C@@H](C(=O)NCc2ccccn2)[C@@H]2C=C[C@@H]1O2,36% [at 11.4 µM] (inactive),
Cc1noc(C)c1C(=O)N1CCC2(CCCN(c3ccncc3)C2)CC1,20% (inactive),
N#CCCn1c(=O)c(-c2cc(F)cc(F)c2)nc2cnc(N3CCOCC3)nc21,-6.19% (inactive),
CCN1C(=O)[C@H]2[C@H]3[C@H](O)[C@H](O)C/C(=N/OCC(C)C)[C@H]3CC[C@@H]2C1=O,28.2% [at 11.4 µM] (inactive),
O=C(CSc1nc2ccccc2s1)NNC(=S)Nc1ccc(Br)cc1,,2.82 µM (active)
Cc1cc([N+](=O)[O-])nn1CC(=O)NNC(=S)Nc1ccc(F)cc1,-23.1% (inactive),
COc1ccc2[nH]cc(CCNc3nc(-c4ccc(C(=O)N(C)C)cc4)nc4ccccc34)c2c1,,3.16 µM (active)
CC(C)c1ccc(/C=N/NC(=O)CN(c2cccc(Cl)c2Cl)S(C)(=O)=O)cc1,,15.8 µM (active)
N#Cc1cccc(C(c2nnnn2C2CCCC2)N2CCCCCC2)c1 (stereo unspecified),,5.62 µM (active)
COc1ccc(C2C(C(=O)c3ccco3)=C(O)C(=O)N2Cc2cccnc2)cc1OC (stereo unspecified),-13.2% (inactive),
CC(=O)NN1C(=O)c2ccc(Oc3cccc([N+](=O)[O-])c3)cc2C1=O,,11.2 µM (active)

Structure (SMILES),"activity, negative = inhibition",AC50
O=C1c2ccccc2C(=O)N1Cc1cc(-c2ccccc2Cl)no1,,10 µM (active)
CC[N+](CC)(CC)CCOc1cccc(OCC[N+](CC)(CC)CC)c1OCC[N+](CC)(CC)CC,,inactive
Cc1cc(OCc2nc(N)nc(N)c2-c2ccc(Cl)c(Cl)c2)ccc1[N+](=O)[O-],,3.16 µM (active)
CCOC(=O)c1cnc(N(C)C)nc1SC(=N)N,7.18% [at 11.4 µM] (inactive),
O=C(Cc1ccccc1)N/N=C\c1ccc(Br)o1,,10 µM (active)
Cc1ccc(-c2csc3ncnc(NCCN4CCOCC4)c23)cc1,,11.2 µM (active)
CCOc1ccc2c(ccc(/C=C\c3cc(C)c4cccnc4c3O)[n+]2C)c1,27.7% [at 11.4 µM] (inactive),
COc1ccc(-n2nnnc2SCC(=O)Nc2ccccc2)cc1,,3.98 µM (active)
COc1ccc(NC(=O)N2CCC3(CC2)CCN(S(C)(=O)=O)CC3)cc1,,3.16 µM (active)
CN(Cc1ccco1)c1ncncc1-c1cccc(C#N)c1,,20 µM (active)
CN(C)C(=O)c1ccc(-c2cncnc2NCCc2cnc[nH]2)cc1,,10 µM (active)
O=C(c1ccc(F)cc1)C1CCN(CCn2c(=S)[nH]c3ccccc3c2=O)CC1,9.05% (inactive),
O=C(O)[C@H]1CCCC[C@@H]1C(=O)Nc1nc2ccccc2[nH]1,26.5% [at 11.4 µM] (inactive),
CCOc1cc(C#N)c(NC(=O)c2cccnc2)cc1OCC,-11.4% (inactive),
O=S1(=O)CCN(c2ccccc2CC(c2c[nH]c3ccccc23)c2c[nH]c3ccccc23)CC1,,3.16 µM (active)
O=C(c1cnccn1)N1CCC[C@@]2(CCN(Cc3ccncc3)C2)C1,,10 µM (active)
CCS(=O)(=O)c1ccc2oc(Nc3cc(C)cc(C)c3)nc2c1,,11.2 µM (active)
COc1cccc(CC(C(=O)Nc2cc(C)ccc2C)c2nn[nH]n2)c1OC (stereo unspecified),,11.2 µM (active)
CCOC(=O)c1ccc(N)cc1,-12.8% [at 25.6 µM] (inactive),
